In PubChem BioAssay AID1159580 (chemical genetic matrix, 2015):
Screen size: about 5,500 compounds; about 2,000 (36%) were called active. Inconclusive results (about 18%) are left out. No stated cut-off is given here; in the data, active means normalized growth mostly below about 0.91 (no sharp cut-off); inconclusive means no clear call, values can overlap the other calls; inactive means mostly above about 0.92. The list shows a part of the results.

Assay: chemical genetic growth profiling, strain panel (AID 1159580);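 further: tested at 20 µM; growth read once vehicle control cultures reached saturation at 30 °C; 1 = growth at the plate median or of vehicle wells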
Details: growth OD

Measured: normalized growth

CC(=O)[C@@]1(O)CCC2C3CCC4=CC(=O)CC[C@]4(C)C3CC[C@@]21C (stereo partly drawn)
active: S. cerevisiae deletion strains, locus YLR262C, strain YPT6 (second series), stronger effect = lower value 0.823
inactive: S. cerevisiae deletion strains, locus YJR066W, strain TOR1, stronger effect = lower value 0.93 | S. cerevisiae deletion strains, locus YKL009W, strain mrt4, stronger effect = lower value 0.995 | S. cerevisiae deletion strains, locus YKL068W, stronger effect = lower value 1.01 | S. cerevisiae deletion strains, locus YKL085W, strain MDH1 (second series), stronger effect = lower value 1.02 | S. cerevisiae deletion strains, locus YKL085W, strain MDH1, stronger effect = lower value 1.02 | S. cerevisiae deletion strains, locus YKL160W, strain elf1, stronger effect = lower value 0.997 | S. cerevisiae deletion strains, locus YKL190W, strain CNB1, stronger effect = lower value 0.998 | S. cerevisiae deletion strains, locus YKR001C, strain vps1, stronger effect = lower value 1.06 | S. cerevisiae deletion strains, locus YKR026C, strain gcn3, stronger effect = lower value 0.966 | S. cerevisiae deletion strains, locus YKR091W, strain srl3, stronger effect = lower value 0.991 | S. cerevisiae deletion strains, locus YLL001W, strain dnm1, stronger effect = lower value 0.98 | S. cerevisiae deletion strains, locus YLL026W, stronger effect = lower value 0.994 | S. cerevisiae deletion strains, locus YLL041C, strain sdh2, stronger effect = lower value 0.99 | S. cerevisiae deletion strains, locus YLR027C, strain aat2, stronger effect = lower value 1 | S. cerevisiae deletion strains, locus YLR039C, strain RIC1, stronger effect = lower value 0.841 | S. cerevisiae deletion strains, locus YLR058C, strain SHM2, stronger effect = lower value 0.987 | S. cerevisiae deletion strains, locus YLR102C, strain apc9, stronger effect = lower value 1.01 | S. cerevisiae deletion strains, locus YLR113W, strain HOG1, stronger effect = lower value 0.97 | S. cerevisiae deletion strains, locus YLR221C, strain rsa3, stronger effect = lower value 1 | S. cerevisiae deletion strains, locus YLR258W, strain gsy2, stronger effect = lower value 0.993 | S. cerevisiae deletion strains, locus YLR262C, strain YPT6, stronger effect = lower value 0.805 | S. cerevisiae deletion strains, locus YLR268W, strain sec22, stronger effect = lower value 1.01 | S. cerevisiae deletion strains, locus YLR320W, strain mms22, stronger effect = lower value 0.939 | S. cerevisiae deletion strains, locus YLR330W, strain CHS5, stronger effect = lower value 1 | S. cerevisiae deletion strains, locus YLR342W, strain FKS1 (second series), stronger effect = lower value 0.987 | S. cerevisiae deletion strains, locus YLR342W, strain FKS1, stronger effect = lower value 0.989 | S. cerevisiae deletion strains, locus YLR357W, strain rsc2, stronger effect = lower value 1.01 | S. cerevisiae deletion strains, locus YLR370C, strain arc18, stronger effect = lower value 0.984 | S. cerevisiae deletion strains, locus YLR371W, strain rom2, stronger effect = lower value 1.01 | S. cerevisiae deletion strains, locus YLR384C, strain iki3, stronger effect = lower value 1.01 | S. cerevisiae deletion strains, locus YLR418C, strain cdc73, stronger effect = lower value 1.01 | S. cerevisiae deletion strains, locus YML016C, strain PPZ1, stronger effect = lower value 0.986 | S. cerevisiae deletion strains, locus YML032C, strain rad52, stronger effect = lower value 0.981 | S. cerevisiae deletion strains, locus YML120C, strain ndi1, stronger effect = lower value 1.01 | S. cerevisiae deletion strains, locus YML124C, strain tub3, stronger effect = lower value 1 | S. cerevisiae deletion strains, locus YMR058W, strain fet3, stronger effect = lower value 0.996 | S. cerevisiae deletion strains, locus YMR078C, strain ctf18, stronger effect = lower value 0.992 | S. cerevisiae deletion strains, locus YMR125W, strain sto1, stronger effect = lower value 0.984 | S. cerevisiae deletion strains, locus YMR129W, stronger effect = lower value 0.982 | S. cerevisiae deletion strains, locus YMR205C, strain PFK2, stronger effect = lower value 0.957 | S. cerevisiae deletion strains, locus YMR223W, strain ubp8, stronger effect = lower value 0.995 | S. cerevisiae deletion strains, locus YMR231W, strain pep5, stronger effect = lower value 0.996 | S. cerevisiae deletion strains, locus YMR307W, strain GAS1, stronger effect = lower value 0.97 | S. cerevisiae deletion strains, locus YNL067W, strain RPL9B, stronger effect = lower value 0.999 | S. cerevisiae deletion strains, locus YNL071W, strain lat1, stronger effect = lower value 1 | S. cerevisiae deletion strains, locus YNL183C, strain NPR1, stronger effect = lower value 0.907 | S. cerevisiae deletion strains, locus YNL209W, strain ssb2, stronger effect = lower value 0.995 | S. cerevisiae deletion strains, locus YNL233W, strain BNI4, stronger effect = lower value 1 | S. cerevisiae deletion strains, locus YNL248C, strain rpa49, stronger effect = lower value 0.999 | S. cerevisiae deletion strains, locus YNL250W, strain rad50, stronger effect = lower value 1.01 | S. cerevisiae deletion strains, locus YNL271C, strain bni1, stronger effect = lower value 1 | S. cerevisiae deletion strains, locus YNL298W, strain CLA4, stronger effect = lower value 1.01 | S. cerevisiae deletion strains, locus YNL307C, strain MCK1, stronger effect = lower value 1.01 | S. cerevisiae deletion strains, locus YNL322C, strain KRE1 (second series), stronger effect = lower value 0.996 | S. cerevisiae deletion strains, locus YNL322C, strain KRE1, stronger effect = lower value 0.994 | S. cerevisiae deletion strains, locus YNR049C, strain mso1, stronger effect = lower value 0.988 | S. cerevisiae deletion strains, locus YNR052C, strain pop2, stronger effect = lower value 1 | S. cerevisiae deletion strains, locus YOL012C, strain htz1 0.769 | S. cerevisiae deletion strains, locus YOL147C, strain pex11, stronger effect = lower value 1.01 | S. cerevisiae deletion strains, locus YOR001W, strain rrp6, stronger effect = lower value 1 | S. cerevisiae deletion strains, locus YOR061W, strain CKA2, stronger effect = lower value 0.993 | S. cerevisiae deletion strains, locus YOR069W, strain VPS5, stronger effect = lower value 0.996 | S. cerevisiae deletion strains, locus YOR070C, strain gyp1, stronger effect = lower value 0.994 | S. cerevisiae deletion strains, locus YOR080W, strain dia2, stronger effect = lower value 0.991 | S. cerevisiae deletion strains, locus YOR083W, strain WHI5, stronger effect = lower value 1 | S. cerevisiae deletion strains, locus YOR106W, strain vam3, stronger effect = lower value 1.02 | S. cerevisiae deletion strains, locus YOR136W, strain idh2, stronger effect = lower value 1.01 | S. cerevisiae deletion strains, locus YOR144C, strain elg1, stronger effect = lower value 1 | S. cerevisiae deletion strains, locus YOR184W, strain ser1, stronger effect = lower value 0.943 | S. cerevisiae deletion strains, locus YOR231W, strain MKK1, stronger effect = lower value 0.965 | S. cerevisiae deletion strains, locus YOR265W, strain rbl2, stronger effect = lower value 1 | S. cerevisiae deletion strains, locus YOR270C, strain vph1, stronger effect = lower value 0.974 | S. cerevisiae deletion strains, locus YOR290C, strain snf2, stronger effect = lower value 0.953 | S. cerevisiae deletion strains, locus YOR316C, strain cot1, stronger effect = lower value 1 | S. cerevisiae deletion strains, locus YPL051W, strain arl3, stronger effect = lower value 0.995 | S. cerevisiae deletion strains, locus YPL055C, strain LGE1, stronger effect = lower value 1.02 | S. cerevisiae deletion strains, locus YPL078C, strain atp4, stronger effect = lower value 0.997 | S. cerevisiae deletion strains, locus YPL106C, strain sse1, stronger effect = lower value 1.02 | S. cerevisiae deletion strains, locus YPL240C, strain hsp82, stronger effect = lower value 0.987 | S. cerevisiae deletion strains, locus YPL241C, strain CIN2, stronger effect = lower value 0.995 | S. cerevisiae deletion strains, locus YPL256C, strain CLN2, stronger effect = lower value 0.96 | S. cerevisiae deletion strains, locus YPR119W, strain clb2, stronger effect = lower value 1 | S. cerevisiae deletion strains, locus YPR141C, strain kar3, stronger effect = lower value 0.992 | S. cerevisiae deletion strains, locus YPR163C, strain tif3, stronger effect = lower value 0.998 | S. cerevisiae deletion strains, locus YPR167C, strain met16, stronger effect = lower value 1 | S. cerevisiae deletion strains, strain wtn01, stronger effect = lower value 1.05 | S. cerevisiae strains, strain wild type, stronger effect = lower value 0.991
